This is a sample that favours compounds with a hit; in the whole collection about 6.6% have one here.
DPM-DC inhibit – S. pneumoniae DPM-DC inhibition | AID 556 | actives 0.49% (n = 65,000) | calls only at 10 µM | purified DPM-DC, PK/LDH coupled NADH fluorescence;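 active = the 320 compounds with the highest percent inhibition in the single-dose primary screen, excluding strongly autofluorescent ones, cut at about 32% in these data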;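 note: kinetic rate of NADH fluorescence loss reporting ADP formed by the decarboxylase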
PMK inhibit – S. pneumoniae PMK inhibition; inhibition, % at 10 µM; purified PMK, PK/LDH-coupled NADH absorbance 340 nm; actives 0.49% (n = 65,000);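 active = top-ranked compounds by inhibition in the single 10 µM screen, taking a fixed number of the strongest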;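 note: 0% = full reaction with DMSO carrier and 100% = background rate without enzyme reaction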
NADH coupling – blocks coupling enzymes of NAD/NADH assays | coupled PK/LDH NADH assays, four targets | IC50, µM (top dose mostly 10 µM), without a hit: at the top dose inhibition | actives 0.02% (n = 65,000) | AID 774;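 active = single-dose screening hits from any of four coupled enzyme assays that gave an IC50 when retested across doses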;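 note: the DPM-DC format reads NADH fluorescence rather than 340 nm absorbance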
MK inhibit – blocks S. pneumoniae mevalonate kinase; actives 0.48% (n = 65,000); purified MK, PK/LDH-coupled NADH absorbance 340 nm; inhibition, % at 10 µM;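 active = ranked among the strongest by inhibition in the single 10 µM screen, a fixed top-ranked set picked for dose follow-up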
Autofluor 339 – intrinsic fluorescence of library compounds, ex339/em460 – biochemical, MLSMR library, data from DPM-DC assay, artefact control, profiling panel | compound autofluorescence, ex339/em460 nm, NADH buffer; hits give high values; 1 = no-compound wells, NADH background | fluorescence fold increase at 10 µM | actives 5.5% (n = 65,000);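 active = at 10 µM, mean starting fluorescence two-fold or more over control wells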;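 note: signal is the first read of a kinetic run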
* marks the source's active call; other numbers are inactive results.

`COC(=O)CN(c1ccccn1)S(=O)(=O)c1ccccc1` gave DPM-DC inhibit inactive, PMK inhibit 6, NADH coupling 10%, MK inhibit 2 and Autofluor 339 3.1*.
Screening Cn1c(C(=O)N2CCc3ccccc3C2)cc2c(=O)n3ccccc3nc21 returned PMK inhibit 13, NADH coupling 7%, MK inhibit 0 and Autofluor 339 5*.
O=C(Cc1ccc(-n2cnnn2)cc1)NC12CC3CC(CC(C3)C1)C2 was read as DPM-DC inhibit inactive, PMK inhibit 12, NADH coupling 7%, MK inhibit 10 and Autofluor 339 1.1.
For COc1cc2c(C#N)c(N3CCCCC3)nc(N)c2c(N)n1 the results were PMK inhibit 9, NADH coupling 5%, MK inhibit 1 and Autofluor 339 5.1*.
For O=c1oc2c3c4c(cc2cc1-c1nc2ccccc2[nH]1)CCCN4CCC3 the results were PMK inhibit 71*, NADH coupling 11%, MK inhibit 21 and Autofluor 339 2.1*.
For O=c1cc(C(F)F)oc2c1ccc1ccccc12 the results were PMK inhibit 0, NADH coupling 1%, MK inhibit 7 and Autofluor 339 2.5*.
For CN1C(=O)C2(C(C#N)=C(N)Oc3c2oc(CO)cc3=O)c2ccccc21 (stereo unspecified) the results were DPM-DC inhibit inactive, PMK inhibit 0, NADH coupling 0%, MK inhibit 0 and Autofluor 339 1.1.
Screening CSCC[C@H](NC(=O)OC(C)(C)C)c1nnc(SCC=C(C)C)o1 returned DPM-DC inhibit inactive, PMK inhibit 12, NADH coupling 8%, MK inhibit 13 and Autofluor 339 1.1.
Screening CN1CCN(S(=O)(=O)c2ccc3c4c(cccc24)C(=O)N3)CC1 returned PMK inhibit 9, NADH coupling 6%, MK inhibit 2 and Autofluor 339 2.1*.
Screening CCC(CC)C(=O)Nc1cc(C)cc(C)c1 returned DPM-DC inhibit inactive, PMK inhibit 1, NADH coupling 0%, MK inhibit 0 and Autofluor 339 1.2.
`O=C1c2ccccc2NC(c2ccc(F)cc2)N1Cc1ccco1` (stereo unspecified) gave PMK inhibit 4, NADH coupling 5%, MK inhibit 5 and Autofluor 339 3.8*.
COc1ccc(CCNc2oc(COc3ccccc3F)nc2C#N)cc1 was read as DPM-DC inhibit inactive, PMK inhibit 14, NADH coupling 9%, MK inhibit 2 and Autofluor 339 1.2.
Screening C=CCn1cc(C(=O)NCCCOC)c(=O)c2cc(S(=O)(=O)N(CC)CC)ccc21 returned DPM-DC inhibit inactive, PMK inhibit 9, NADH coupling 4%, MK inhibit 4 and Autofluor 339 1.2.
`O=C(COC(=O)c1ccc(=O)n(Cc2ccccc2)n1)Nc1ccc2c(c1)OCCO2` gave DPM-DC inhibit inactive, PMK inhibit 8, NADH coupling 4%, MK inhibit 3 and Autofluor 339 1.1.
CC(C)(C)c1ccc(C(=O)C=[N+]=[N-])cc1 was read as DPM-DC inhibit inactive, PMK inhibit 17, NADH coupling 7%, MK inhibit 5 and Autofluor 339 1.1.
`CNC(=O)c1sc2nc(-c3ccc(OC)cc3)cn2c1C` gave DPM-DC inhibit inactive, PMK inhibit 11, NADH coupling 4%, MK inhibit 0 and Autofluor 339 1.1.
Screening O=c1c2ccccc2nc2n1CCCCC2 returned DPM-DC inhibit inactive, PMK inhibit 8, NADH coupling 5%, MK inhibit 7 and Autofluor 339 1.
For O=C(COC(=O)c1ccccc1Nc1ccccc1)NCc1ccco1 the results were DPM-DC inhibit inactive, PMK inhibit 12, NADH coupling 4%, MK inhibit 0 and Autofluor 339 1.3.
For CCOc1ccc2nc(C(C)O)[nH]c2c1 (stereo unspecified) the results were DPM-DC inhibit inactive, PMK inhibit 16, NADH coupling 15%, MK inhibit 7 and Autofluor 339 1.1.
Screening COc1ccc(-c2ccc(-c3noc(-c4cccc(OC)c4)n3)c(OC)n2)cc1 returned PMK inhibit 5, NADH coupling 9%, MK inhibit 12 and Autofluor 339 3.8*.
`CCN(CC)CCCN(Cc1cc2cc3c(cc2[nH]c1=O)OCCO3)C(=O)Nc1ccc(F)cc1` gave DPM-DC inhibit inactive, PMK inhibit 6, NADH coupling 11% and Autofluor 339 3.2*.
`O=S(=O)(NCCSc1nnc(-c2ccco2)n1-c1ccccc1)c1ccccc1` gave DPM-DC inhibit inactive, PMK inhibit 11, NADH coupling 5%, MK inhibit 3 and Autofluor 339 1.1.
`CCC(COC(=O)Nc1cccc(C)c1)NC(=O)OCC(C)C` (stereo unspecified) gave DPM-DC inhibit inactive, PMK inhibit 11, NADH coupling 6%, MK inhibit 6 and Autofluor 339 1.1.
COC(=O)CS(=O)(=O)c1ccc2c(c1)CC(=O)N2 was read as DPM-DC inhibit inactive, PMK inhibit 19, NADH coupling 8%, MK inhibit 4 and Autofluor 339 1.1.
Screening Cc1[nH]nc2c1C(c1ccccc1)C1=C(CC(C)(C)CC1=O)N2 (stereo unspecified) returned PMK inhibit 14, NADH coupling 11%, MK inhibit 8 and Autofluor 339 4.4*.
Screening CCOC(=O)COc1ccc2nsnc2c1Cl returned DPM-DC inhibit active, PMK inhibit 9, NADH coupling 16%, MK inhibit 6 and Autofluor 339 2.9*.
For O=S(=O)(c1cccc(-c2cn3cccnc3n2)c1)N1CCOCC1 the results were PMK inhibit 14, NADH coupling 13%, MK inhibit 11 and Autofluor 339 3.8*.
Screening Cc1cccc(CN(C)CCc2ccccn2)c1 returned DPM-DC inhibit inactive, PMK inhibit 0, NADH coupling 15%, MK inhibit 44* and Autofluor 339 1.1.
Screening CCOC(=O)C1CCCN(C(=O)CCC(=O)Nc2ccc3nc(N4CCOCC4)cc(C)c3c2)C1 (stereo unspecified) returned PMK inhibit 10, NADH coupling 9%, MK inhibit 8 and Autofluor 339 4.7*.
Screening COc1ccccc1CNC(=O)C1CCN(S(=O)(=O)N2CC(C)CC(C)C2)CC1 (stereo unspecified) returned DPM-DC inhibit inactive, PMK inhibit 25*, NADH coupling 12%, MK inhibit 5 and Autofluor 339 0.97.
For Cc1noc(C)c1S(=O)(=O)N1CCCC(C(=O)N2CCc3ccccc3C2)C1 (stereo unspecified) the results were DPM-DC inhibit inactive, PMK inhibit 0, NADH coupling 2%, MK inhibit 6 and Autofluor 339 1.
`O=C(c1cccn2c(=O)c3ccccc3nc12)N1CCN(c2ccccn2)CC1` gave DPM-DC inhibit inactive, PMK inhibit 13, NADH coupling 5%, MK inhibit 3 and Autofluor 339 1.8.
